Test results taken from the supplement of paper PMC10849652.
Targets with a hit are over-represented here; the source holds about 7,900 in all. About 0.6% of all pairs of compound and target were hits.

Legend:
Test in all cases: log2 fold change, soluble protein after heating vs DMSO (PISA); higher = thermal stabilisation; K562 cells, 10 uM, 30 min; active = over 0.2 and 3.5 SD of the protein, either way, in both replicates (recomputed)
[1] = compound: CS(=O)(=O)c1ccc(-c2cnc(N)c(C(=O)Nc3ccccc3)n2)cc1
How it was run: (§1)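 Quantification of soluble protein used TMTpro 16plex LC-MS/MS, with channel sums equalised. Samples were the supernatant after 21,000xg for 90 min of pooled aliquots from K562 cells (2×10^6 cells/mL) treated with 10 μM compound for 30 min, heated for 3 min over 48°C-58°C, and extracted in PBS with 0.5% NP-40 at 4°C. Values, from duplicates, describe thermal stability against control samples on a log2 fold-change scale.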

crizotinib = compound: C[C@@H](Oc1cc(-c2cnn(C3CCNCC3)c2)cnc1N)c1c(Cl)ccc(F)c1Cl [crizotinib]
How it was run: as §1

[2] = compound: C[C@@H]1COCCN1C2=NC(=NC(=C2)C3(CC3)S(=O)(=O)C)C4=C5C=CNC5=CC=C4
How it was run: as §1

[3] = compound: C[C@H](C1=CC=C(C=C1)C(=O)NC2=C3C=CNC3=NC=C2)N
How it was run: as §1

duvelisib = compound: C[C@H](Nc1ncnc2nc[nH]c12)c1cc2cccc(Cl)c2c(=O)n1-c1ccccc1 [duvelisib]
How it was run: as §1

gandotinib = compound: Cc1cc(Nc2cc(CN3CCOCC3)c3nc(C)c(Cc4ccc(Cl)cc4F)n3n2)n[nH]1 [gandotinib]
How it was run: as §1

tozasertib = compound: Cc1cc(Nc2cc(N3CCN(C)CC3)nc(Sc3ccc(NC(=O)C4CC4)cc3)n2)n[nH]1 [tozasertib]
How it was run: as §1

[4] = compound: Cc1cc(SCc2sc(-c3ccc(C(F)(F)F)cc3)nc2C)ccc1OCC(=O)O
How it was run: as §1

doramapimod = compound: Cc1ccc(-n2nc(C(C)(C)C)cc2NC(=O)Nc2ccc(OCCN3CCOCC3)c3ccccc23)cc1 [doramapimod]
How it was run: as §1

ispinesib = compound: Cc1ccc(C(=O)N(CCCN)[C@@H](c2nc3cc(Cl)ccc3c(=O)n2Cc2ccccc2)C(C)C)cc1 [ispinesib]
How it was run: as §1

bafetinib = compound: Cc1ccc(NC(=O)c2ccc(CN3CC[C@H](N(C)C)C3)c(C(F)(F)F)c2)cc1Nc1nccc(-c2cncnc2)n1 [bafetinib]
How it was run: as §1

[5] = compound: Cc1cccc(CC(=O)N2CCc3c2ccc(-c2cn(C)c4ncnc(N)c24)c3F)n1
How it was run: as §1

nilotinib = compound: Cc1cn(-c2cc(NC(=O)c3ccc(C)c(Nc4nccc(-c5cccnc5)n4)c3)cc(C(F)(F)F)c2)cn1 [nilotinib]
How it was run: as §1

[6] = compound: Cc1nc(Nc2n[nH]c3c2CN(C(=O)N[C@H](CN(C)C)c2ccccc2)C3(C)C)c2sccc2n1
How it was run: as §1

dasatinib = compound: Cc1nc(Nc2ncc(C(=O)Nc3c(C)cccc3Cl)s2)cc(N2CCN(CCO)CC2)n1 [dasatinib]
How it was run: as §1

[7] = compound: Cc1ncc(-c2ccnc(Nc3ccc(S(C)(=O)=O)cc3)n2)n1C(C)C
How it was run: as §1

[8] = compound: Cn1cc(-c2ccc3c(c2)CCN3C(=O)Cc2cccc(C(F)(F)F)c2)c2c(N)ncnc21
How it was run: as §1

[9] = compound: Cn1cc(-c2ccc3nnc(C(F)(F)c4ccc5ncccc5c4)n3n2)cn1
How it was run: as §1

tipifarnib = compound: Cn1cncc1[C@@](N)(c1ccc(Cl)cc1)c1ccc2c(c1)c(-c1cccc(Cl)c1)cc(=O)n2C [tipifarnib]
How it was run: as §1

mubritinib = compound: FC(F)(F)c1ccc(/C=C/c2nc(COc3ccc(CCCCn4ccnn4)cc3)co2)cc1 [mubritinib]
How it was run: as §1

Measured: log2 fold change

MIEF1 (UniProt L0R8F8)
inactive: [1] -0.023 | crizotinib 0.068 | [2] -0.067 | [3] -0.065 | duvelisib 0.151 | gandotinib -0.062 | tozasertib 0.023 | [4] -0.025 | doramapimod -0.04 | ispinesib -0.03 | bafetinib -0.077 | [5] -0.001 | nilotinib -0.1 | [6] 0.067 | dasatinib 0.001 | [7] -0.093 | [8] 0.022 | [9] -0.053 | tipifarnib -0.03 | mubritinib -0.039

MAGOHB (UniProt Q96A72)
UniProt Q96A72, sequence (Q96A72 whole entry, looked up): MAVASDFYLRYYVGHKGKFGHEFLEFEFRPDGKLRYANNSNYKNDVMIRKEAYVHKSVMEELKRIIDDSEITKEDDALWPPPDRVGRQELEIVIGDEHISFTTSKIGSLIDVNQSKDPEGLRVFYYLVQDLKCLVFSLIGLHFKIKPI
inactive: [1] 0.005 | [2] 0.013 | [3] -0.131 | duvelisib 0.039 | gandotinib 0.084 | tozasertib 0.141 | [4] 0.05 | doramapimod -0.016 | ispinesib 0.076 | bafetinib -0.015 | [5] -0.007 | nilotinib -0.019 | [6] -0.042 | dasatinib 0.007 | [7] 0.138 | [8] -0.017 | [9] 0.024 | tipifarnib 0 | mubritinib 0.04
active: crizotinib 0.324

ILKAP (UniProt Q9H0C8)
UniProt Q9H0C8, sequence (Q9H0C8 whole entry, looked up): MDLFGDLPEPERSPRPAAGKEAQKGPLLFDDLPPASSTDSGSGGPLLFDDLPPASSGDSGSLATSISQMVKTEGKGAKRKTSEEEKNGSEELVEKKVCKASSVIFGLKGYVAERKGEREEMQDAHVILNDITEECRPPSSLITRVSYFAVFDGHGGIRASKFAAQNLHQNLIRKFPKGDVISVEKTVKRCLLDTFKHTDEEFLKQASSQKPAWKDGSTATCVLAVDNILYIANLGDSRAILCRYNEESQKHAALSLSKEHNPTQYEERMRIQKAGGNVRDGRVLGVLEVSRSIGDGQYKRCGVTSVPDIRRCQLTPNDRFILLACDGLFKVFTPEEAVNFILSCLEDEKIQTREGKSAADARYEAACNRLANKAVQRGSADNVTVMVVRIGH
inactive: [1] 0.008 | crizotinib 0.064 | [2] 0.174 | [3] -0.054 | duvelisib 0.041 | gandotinib -0.061 | tozasertib 0 | [4] 0.085 | doramapimod -0.055 | ispinesib 0.05 | bafetinib 0.028 | [5] 0.079 | nilotinib 0.052 | [6] -0.117 | dasatinib -0.208 | [7] 0.02 | [8] 0.036 | [9] 0.045 | tipifarnib -0.093 | mubritinib 0.137

LMF2 (UniProt Q9BU23)
UniProt Q9BU23, sequence (Q9BU23 whole entry, looked up): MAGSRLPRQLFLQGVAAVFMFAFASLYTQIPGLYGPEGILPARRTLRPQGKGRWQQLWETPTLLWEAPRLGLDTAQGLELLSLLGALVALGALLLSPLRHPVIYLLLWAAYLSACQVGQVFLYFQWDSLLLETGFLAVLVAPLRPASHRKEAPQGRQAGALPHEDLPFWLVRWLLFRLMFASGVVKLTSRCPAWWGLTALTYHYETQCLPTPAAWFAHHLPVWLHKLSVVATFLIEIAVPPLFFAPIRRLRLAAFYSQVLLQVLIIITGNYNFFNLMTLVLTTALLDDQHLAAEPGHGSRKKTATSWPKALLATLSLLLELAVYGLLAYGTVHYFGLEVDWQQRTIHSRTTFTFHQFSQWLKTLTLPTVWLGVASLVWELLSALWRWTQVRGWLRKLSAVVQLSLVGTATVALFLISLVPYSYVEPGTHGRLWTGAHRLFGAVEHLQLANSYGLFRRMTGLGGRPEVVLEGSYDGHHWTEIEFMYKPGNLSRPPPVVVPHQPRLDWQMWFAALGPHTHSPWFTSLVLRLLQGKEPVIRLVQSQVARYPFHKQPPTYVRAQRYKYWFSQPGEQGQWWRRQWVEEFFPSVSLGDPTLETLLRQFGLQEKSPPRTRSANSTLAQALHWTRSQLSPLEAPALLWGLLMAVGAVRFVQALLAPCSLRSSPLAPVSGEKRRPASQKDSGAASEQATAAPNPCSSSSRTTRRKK
inactive: [1] 0.039 | crizotinib 0.016 | [2] -0.05 | [3] 0.053 | duvelisib 0.002 | gandotinib 0.023 | tozasertib 0.088 | [4] 0.023 | doramapimod 0.046 | ispinesib -0.075 | bafetinib -0.068 | [5] 0.024 | nilotinib 0.047 | [6] -0.014 | dasatinib 0.033 | [7] 0.026 | [8] 0.021 | [9] 0.022 | tipifarnib 0.019 | mubritinib 0.052

IKZF1 (UniProt Q13422)
inactive: [1] -0.065 | crizotinib -0.048 | [2] 0.008 | [3] -0.069 | duvelisib 0.111 | gandotinib -0.038 | tozasertib -0.078 | [4] 0.039 | doramapimod -0.016 | ispinesib -0.186 | bafetinib -0.062 | [5] -0.004 | nilotinib 0.237 | [6] -0.347 | dasatinib -0.121 | [7] -0.112 | [8] 0.072 | [9] 0.119 | tipifarnib -0.026 | mubritinib -0.07

MAIP1 (UniProt Q8WWC4)
UniProt Q8WWC4, sequence (Q8WWC4 whole entry, looked up): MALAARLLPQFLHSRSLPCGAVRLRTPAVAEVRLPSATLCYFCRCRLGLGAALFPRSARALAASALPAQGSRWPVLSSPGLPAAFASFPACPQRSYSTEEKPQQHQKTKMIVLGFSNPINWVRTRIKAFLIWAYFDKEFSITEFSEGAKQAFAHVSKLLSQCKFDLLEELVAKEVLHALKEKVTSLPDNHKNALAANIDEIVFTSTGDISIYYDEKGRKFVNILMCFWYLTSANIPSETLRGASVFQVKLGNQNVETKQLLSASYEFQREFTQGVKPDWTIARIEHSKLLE
inactive: [1] 0.071 | crizotinib -0.114 | [2] 0.062 | [3] -0.072 | duvelisib 0.025 | gandotinib -0.025 | tozasertib 0.027 | [4] -0.005 | doramapimod -0.008 | ispinesib -0.21 | bafetinib -0.147 | [5] 0.005 | nilotinib 0.027 | [6] 0.007 | dasatinib -0.021 | [7] -0.004 | [8] 0.031 | [9] 0.028 | tipifarnib -0.047 | mubritinib -0.006

LARP4 isoform 4 (UniProt Q71RC2)
inactive: [1] -0.027 | crizotinib -0.098 | [3] 0.177 | duvelisib -0.075 | gandotinib 0 | tozasertib 0.017 | [4] 0.06 | doramapimod 0.104 | ispinesib -0.237 | bafetinib 0.022 | [5] -0.027 | nilotinib -0.073 | [6] -0.147 | dasatinib 0 | [7] -0.028 | [8] -0.078 | [9] -0.103 | tipifarnib 0.071 | mubritinib -0.046
active: [2] -0.308

KDM3B (UniProt Q7LBC6)
UniProt Q7LBC6, sequence (Q7LBC6 whole entry, looked up): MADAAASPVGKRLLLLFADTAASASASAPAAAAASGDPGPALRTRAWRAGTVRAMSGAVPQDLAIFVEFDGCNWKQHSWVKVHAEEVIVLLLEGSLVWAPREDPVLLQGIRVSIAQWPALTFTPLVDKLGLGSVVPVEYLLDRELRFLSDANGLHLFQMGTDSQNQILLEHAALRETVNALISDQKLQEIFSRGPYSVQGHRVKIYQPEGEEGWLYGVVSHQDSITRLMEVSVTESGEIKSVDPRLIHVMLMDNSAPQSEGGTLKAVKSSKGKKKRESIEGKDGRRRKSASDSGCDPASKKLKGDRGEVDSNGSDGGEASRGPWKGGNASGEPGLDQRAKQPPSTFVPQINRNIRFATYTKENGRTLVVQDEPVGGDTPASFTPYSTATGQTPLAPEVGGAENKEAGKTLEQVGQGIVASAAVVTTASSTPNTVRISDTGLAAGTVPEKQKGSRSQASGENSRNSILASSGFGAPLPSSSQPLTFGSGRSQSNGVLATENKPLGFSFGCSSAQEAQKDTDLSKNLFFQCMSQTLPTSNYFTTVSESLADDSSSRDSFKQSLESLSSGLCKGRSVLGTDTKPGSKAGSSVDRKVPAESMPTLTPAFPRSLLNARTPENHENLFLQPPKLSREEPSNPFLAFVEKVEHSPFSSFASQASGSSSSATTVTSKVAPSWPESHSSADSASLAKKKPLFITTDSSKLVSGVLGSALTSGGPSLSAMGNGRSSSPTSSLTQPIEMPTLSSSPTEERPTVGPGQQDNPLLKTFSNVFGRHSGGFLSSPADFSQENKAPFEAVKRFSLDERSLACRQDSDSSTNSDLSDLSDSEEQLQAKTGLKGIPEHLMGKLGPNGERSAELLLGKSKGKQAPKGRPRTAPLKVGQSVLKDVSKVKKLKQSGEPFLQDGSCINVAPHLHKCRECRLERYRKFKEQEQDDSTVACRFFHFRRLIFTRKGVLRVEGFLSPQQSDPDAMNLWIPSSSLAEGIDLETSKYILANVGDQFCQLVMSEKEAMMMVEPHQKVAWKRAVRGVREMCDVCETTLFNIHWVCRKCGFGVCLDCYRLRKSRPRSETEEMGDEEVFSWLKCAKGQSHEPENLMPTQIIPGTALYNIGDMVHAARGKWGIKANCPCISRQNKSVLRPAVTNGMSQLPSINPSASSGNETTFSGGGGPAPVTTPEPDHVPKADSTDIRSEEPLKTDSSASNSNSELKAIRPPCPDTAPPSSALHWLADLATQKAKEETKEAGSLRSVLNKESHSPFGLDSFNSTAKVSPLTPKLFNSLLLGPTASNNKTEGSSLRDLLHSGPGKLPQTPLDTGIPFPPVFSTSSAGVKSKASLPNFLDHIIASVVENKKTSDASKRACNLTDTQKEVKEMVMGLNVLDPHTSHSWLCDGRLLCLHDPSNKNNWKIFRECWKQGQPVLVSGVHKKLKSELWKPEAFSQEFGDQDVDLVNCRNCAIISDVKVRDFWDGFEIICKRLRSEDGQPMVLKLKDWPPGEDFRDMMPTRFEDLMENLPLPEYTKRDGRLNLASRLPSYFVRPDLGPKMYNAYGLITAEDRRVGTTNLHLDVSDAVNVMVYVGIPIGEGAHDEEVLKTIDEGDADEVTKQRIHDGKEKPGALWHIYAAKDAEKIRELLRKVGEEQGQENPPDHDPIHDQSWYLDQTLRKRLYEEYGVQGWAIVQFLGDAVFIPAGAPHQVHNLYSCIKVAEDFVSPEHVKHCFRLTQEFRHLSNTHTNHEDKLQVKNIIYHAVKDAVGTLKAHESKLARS
inactive: [1] 0.045 | crizotinib 0.001 | [2] 0.086 | [3] -0.044 | duvelisib 0.015 | gandotinib -0.045 | tozasertib 0.06 | [4] 0.012 | doramapimod -0.077 | ispinesib 0.015 | bafetinib -0.005 | [5] 0.038 | nilotinib -0.009 | [6] -0.098 | dasatinib -0.136 | [7] 0.042 | [8] -0.032 | [9] 0.006 | tipifarnib 0.018 | mubritinib 0.002

KCT2 (UniProt Q8NC54)
UniProt Q8NC54, sequence (Q8NC54 whole entry, looked up): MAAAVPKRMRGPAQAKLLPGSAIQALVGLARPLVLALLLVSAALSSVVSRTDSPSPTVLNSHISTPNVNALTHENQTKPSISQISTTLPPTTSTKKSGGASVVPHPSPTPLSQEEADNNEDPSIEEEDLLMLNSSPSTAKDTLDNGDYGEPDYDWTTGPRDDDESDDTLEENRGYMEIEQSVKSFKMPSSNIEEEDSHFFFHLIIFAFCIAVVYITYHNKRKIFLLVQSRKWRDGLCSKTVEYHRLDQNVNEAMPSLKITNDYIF
inactive: [1] 0 | crizotinib -0.186 | [2] 0.074 | [3] -0.04 | duvelisib 0.064 | gandotinib 0.038 | tozasertib 0.033 | [4] 0.054 | doramapimod 0.091 | ispinesib -0.118 | bafetinib -0.114 | [5] 0.045 | nilotinib -0.01 | [6] -0.023 | dasatinib 0.045 | [7] 0.021 | [8] 0.01 | [9] 0.073 | tipifarnib 0.125 | mubritinib 0.052

LSS (UniProt P48449)
UniProt P48449, sequence (P48449 whole entry, looked up): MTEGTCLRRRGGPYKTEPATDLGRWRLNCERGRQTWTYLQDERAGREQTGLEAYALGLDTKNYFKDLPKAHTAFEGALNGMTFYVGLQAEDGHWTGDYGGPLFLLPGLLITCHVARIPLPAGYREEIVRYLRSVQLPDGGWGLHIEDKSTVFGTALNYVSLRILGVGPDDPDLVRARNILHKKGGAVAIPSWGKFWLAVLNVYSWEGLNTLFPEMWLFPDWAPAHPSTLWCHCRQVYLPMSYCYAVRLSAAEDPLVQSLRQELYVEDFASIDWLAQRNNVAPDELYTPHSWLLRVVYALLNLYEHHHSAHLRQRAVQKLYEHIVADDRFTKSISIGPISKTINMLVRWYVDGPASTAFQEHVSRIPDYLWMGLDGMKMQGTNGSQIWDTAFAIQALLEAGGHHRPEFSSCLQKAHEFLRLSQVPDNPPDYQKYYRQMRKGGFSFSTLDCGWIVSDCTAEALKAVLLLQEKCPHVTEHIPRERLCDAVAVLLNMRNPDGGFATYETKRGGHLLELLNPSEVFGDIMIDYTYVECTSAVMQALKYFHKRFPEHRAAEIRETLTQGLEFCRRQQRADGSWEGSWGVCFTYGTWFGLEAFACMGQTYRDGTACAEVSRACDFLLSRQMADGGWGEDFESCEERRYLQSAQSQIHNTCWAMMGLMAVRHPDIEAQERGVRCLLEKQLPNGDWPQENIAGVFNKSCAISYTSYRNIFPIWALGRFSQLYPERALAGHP
inactive: [1] 0.043 | [2] 0.081 | [3] 0.02 | duvelisib 0.044 | gandotinib 0.044 | tozasertib 0.103 | [4] 0.017 | doramapimod 0.024 | ispinesib 0.111 | bafetinib 0.393 | [5] 0 | nilotinib -0.046 | [6] 0.047 | dasatinib 0 | [7] 0.013 | [8] 0.145 | [9] 0 | tipifarnib -0.039 | mubritinib 0.193
active: crizotinib 0.77

KDELR2 (UniProt P33947)
UniProt P33947, sequence (P33947 whole entry, looked up): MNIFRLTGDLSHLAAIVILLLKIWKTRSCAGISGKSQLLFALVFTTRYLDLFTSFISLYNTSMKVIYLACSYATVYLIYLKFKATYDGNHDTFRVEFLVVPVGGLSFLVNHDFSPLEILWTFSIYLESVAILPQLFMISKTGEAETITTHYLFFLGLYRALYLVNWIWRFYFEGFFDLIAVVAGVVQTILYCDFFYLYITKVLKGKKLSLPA
inactive: [1] 0.056 | crizotinib 0.035 | [2] 0.205 | [3] -0.096 | duvelisib 0.099 | gandotinib -0.107 | tozasertib -0.027 | [4] -0.007 | doramapimod 0.016 | ispinesib 0.016 | bafetinib -0.088 | [5] 0.072 | nilotinib -0.069 | [6] 0.035 | dasatinib 0.097 | [7] -0.082 | [8] 0.194 | [9] 0.264 | tipifarnib 0.125 | mubritinib -0.049

KEAP1 (UniProt Q14145)
inactive: [1] 0.011 | crizotinib -0.077 | [2] -0.095 | [3] 0.111 | duvelisib 0.008 | gandotinib -0.176 | tozasertib 0.077 | [4] 0.049 | doramapimod 0.089 | ispinesib -0.102 | bafetinib -0.057 | [5] 0.032 | nilotinib -0.108 | [6] -0.108 | dasatinib -0.027 | [7] 0.021 | [8] -0.085 | [9] -0.07 | tipifarnib -0.047 | mubritinib 0.037

MEPCE (UniProt Q7L2J0)
active: [6] -0.337
inactive: [1] -0.006 | crizotinib 0.111 | [2] 0.03 | [3] -0.005 | duvelisib -0.005 | gandotinib -0.051 | tozasertib 0.094 | [4] 0.04 | doramapimod -0.22 | ispinesib -0.065 | bafetinib -0.12 | [5] 0.065 | nilotinib 0 | dasatinib -0.116 | [7] -0.123 | [8] 0.023 | [9] 0.061 | tipifarnib 0.029 | mubritinib -0.018

MAGEC2 (UniProt Q9UBF1)
UniProt Q9UBF1, sequence (Q9UBF1 whole entry, looked up): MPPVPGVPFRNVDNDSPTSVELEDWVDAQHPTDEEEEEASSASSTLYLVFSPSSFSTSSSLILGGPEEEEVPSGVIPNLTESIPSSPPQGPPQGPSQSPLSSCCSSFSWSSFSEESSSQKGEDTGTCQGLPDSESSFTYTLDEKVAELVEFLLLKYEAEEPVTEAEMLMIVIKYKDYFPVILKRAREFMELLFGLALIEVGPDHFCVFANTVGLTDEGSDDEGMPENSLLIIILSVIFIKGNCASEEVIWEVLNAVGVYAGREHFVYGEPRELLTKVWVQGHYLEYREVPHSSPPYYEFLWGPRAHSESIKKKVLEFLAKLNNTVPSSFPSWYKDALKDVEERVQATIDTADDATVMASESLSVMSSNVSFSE
inactive: [1] 0.008 | crizotinib 0.049 | [2] 0.009 | [3] 0.081 | duvelisib 0.043 | gandotinib 0.055 | tozasertib 0.107 | [4] -0.036 | doramapimod -0.036 | ispinesib -0.012 | bafetinib -0.024 | [5] -0.065 | nilotinib -0.02 | [6] 0.021 | dasatinib 0.059 | [7] 0 | [8] -0.056 | [9] -0.07 | tipifarnib -0.02 | mubritinib -0.015

KPNA4 (UniProt O00629)
inactive: [1] 0.004 | crizotinib -0.003 | [2] 0.024 | [3] -0.073 | duvelisib 0.03 | gandotinib -0.032 | tozasertib -0.014 | [4] 0.014 | doramapimod -0.046 | ispinesib 0.037 | bafetinib -0.111 | [5] 0.021 | nilotinib 0.04 | [6] -0.155 | dasatinib -0.017 | [7] -0.033 | [8] 0.021 | [9] 0.032 | tipifarnib -0.004 | mubritinib 0.093
